Source: PubChem BioAssay (Tox21)
Records with an inconclusive call do not appear. A number with no mark means an inactive call. The call rests on the fitted dose curve; in most records, active means well fitted activation curve with a large enough effect in the signal ratio in the repeat runs (not every such curve was filed as active); inconclusive means weak or mixed curves, or effect the other way; inactive means flat fitted curve, though single readings scatter; the % refers to the signal ratio.

Test: qHTS assay to identify small molecule agonists of the endoplasmic reticulum stress response signaling pathway (AID 1159516)
Conditions: ESRE-bla HeLa, ER stress beta-lactamase reporter, 5 h; series mostly up to 61 µM; activation: at the top concentration
From the text: National Center for Advancing Translational Sciences [NCATS]
NIH Chemical Genomics Center [NCGC]
U.S. Environmental Protection Agency [EPA]
National Institutes of Environmental Health Sciences [NIEHS]
National Toxicology Program [NTP]
U.S. Food and Drug Administration [FDA]
Endoplasmic Reticulum (ER) plays an important role in cellular signaling, protein folding/maturation, stress response, lipid biosynthesis, calcium storage and release etc. Under stress conditions, proteins in ER misfold or unfold, and leading to the expression of ER stress responsive genes. ER stress has been associated with a variety of pathophysiological conditions such as cancer, inflammation, neurodegenerative diseases, diabetes, ischemic heart disease etc. To identify the compounds that induce ER stress response, an ER stress reporter cell line, CellSensor ESRE-bla HeLa (Life Technologies, Carlsbad, CA) containing a beta-lactamase reporter gene under control of the Endoplasmic reticulum Stress Response Element (ESRE) was used to screen Tox21 10K compound library.
Tox21 Assay Protocol Summary:
ESRE-bla HeLa cells were dispensed at 1,500 cells/6 uL of assay medium per well into black wall/clear-bottom 1536-well plates using a Multidrop Combi (ThermoFisher Scientific, Waltham, MA) dispenser. After the assay plates were incubated at 37 C and 5% CO2 for an overnight, 23 nL of compounds dissolved in DMSO, positive controls or DMSO only was transferred to the assay plate by a Pintool station (Kalypsys, San Diego, CA). The assay plates were incubated at 37 C and 5% CO2 for 5 hr. One uL of LiveBLAzer B/G FRET substrate (Life Technologies) was added using a Flying Reagent Dispenser (Aurora Discovery, San Diego, CA) and the plates were incubated at room temperature for 2 hr. Fluorescence intensity (405 nm excitation, 460 nm and 530 nm emissions) was measured using an Envision plate reader (PerkinElmer, Shelton, CT).
On the % scale 0 is the no-effect control and ±100 the full control effect.

| Structure (SMILES) | activation |
| --- | --- |
| CN(C)CCN(C)CCN(C)C | 0.028% |
| CCC(=O)OCc1ccccc1 | 4.69% |
| CCCCCCCCCC[N+](C)(C)[O-] | 6.79% |
| C[N+]1(C)[C@@H]2CC(OC(=O)[C@H](CO)c3ccccc3)C[C@H]1[C@@H]1O[C@@H]12 (stereo not given in full) | -5.63% |
| CCCCOCCOC(=O)COc1cc(Cl)c(Cl)cc1Cl | 0.772% |
| O=C1CCCCCCCCCCCCCCO1 | -0.0627% |
| CC(=O)Oc1cccc(C)c1 | 2.28% |
| CC(=O)Nc1ccc(OCC(O)CNC(C)C)cc1 (stereo not given) | 0.283% |
| CN1CCN(c2cc3c(nn2)Oc2ccccc2N3C)CC1 | 2.92% [at 28.5 µM] |
| CC(=O)N1C[C@H](O)C[C@H]1C(=O)O | 1.09% |
| C[N+]1(C)CCCC(OC(=O)C(O)(c2ccccc2)c2ccccc2)C1 (stereo not given) | 0.42% |
| CN1C(C)(C)CC(O)CC1(C)C | 3.04% |
| C[C@H]1[C@H](NC(=O)/C(=N/OC(C)(C)C(=O)O)c2csc(N)n2)C(=O)N1S(=O)(=O)O (stereo in doubt) | 0.685% |
| CCN(CC#N)c1cccc(C)c1 | -0.752% |
| CCN[C@H]1C[C@H](C)S(=O)(=O)c2sc(S(N)(=O)=O)cc21 | 1.42% |
| CCCO[Si](OCCC)(OCCC)OCCC | 1.43% |
| Cc1ccc(C(=O)Nc2ccc(S(=O)(=O)O)c3cc(S(=O)(=O)O)cc(S(=O)(=O)O)c23)cc1NC(=O)c1cccc(NC(=O)Nc2cccc(C(=O)Nc3cc(C(=O)Nc4ccc(S(=O)(=O)O)c5cc(S(=O)(=O)O)cc(S(=O)(=O)O)c45)ccc3C)c2)c1 | 1% |
| COC(=O)C1=C(C)NC(C)=C(C(=O)OC(C)C)C1c1cccc2nonc12 (stereo not given) | -9.65% |
| Nc1ccn([C@@H]2O[C@H](CO)[C@@H](O)C2(F)F)c(=O)n1 | -8.38% |
| CC/C=C\CCOC(C)OCC (stereo not given) | -4.51% |

| Structure (SMILES) | activation |
| --- | --- |
| OCCc1ccccn1 | -2.48% |
| c1coc(CNc2ncnc3nc[nH]c23)c1 | -0.99% |
| CC[N+](CC)(CC(=O)Nc1c(C)cccc1C)Cc1ccccc1 (tested in a mixture with another compound) | 0.469% |
| CC1CCC(CO)CC1 (stereo not given) | 7.3% [at 78.8 µM] |
| CCO[Si](OCC)(OCC)c1ccccc1 | -1.45% |
| CN1CC(=O)N/C1=N/C(=O)Nc1cccc(Cl)c1 | 1.9% |
| CCCCN1C=CN(C)C1 | -1.94% [at 28.5 µM] |
| CCOc1c(N2CCOCC2)cnn(C)c1=O | -2.15% |
| CC[N+](C)(CC)CCOC(=O)C1c2ccccc2Oc2ccccc21 | 0.874% |
| Cc1ccc(-c2ccccc2C#N)cc1 | -1.98% |
| [K+] | 2.78% |
| Nc1ccn([C@@H]2O[C@H](CO)[C@@H](O)C2O)c(=O)n1 (stereo not given in full) | -0.0768% |
| CN1[C@@H]2CC[C@H]1CC(OC(=O)C(O)c1ccccc1)C2 (stereo not given in full) | -1.45% |
| NC(=O)Cc1cccc2ccccc12 | -3.07% |
| Cc1nc(C2CCCCC2)c(-c2ccc(S(N)(=O)=O)c(F)c2)o1 | -3.69% |
| CCCCc1nc(Cl)c(CO)n1Cc1ccc(-c2ccccc2-c2nn[nH]n2)cc1 | -2.26% |
| O=C(O)c1cc(C(=O)O)cc(C(=O)O)c1 | -3.02% [at 78.8 µM] |
| Cc1nc2ccc(CN(C)c3ccc(C(=O)N[C@@H](CCC(=O)O)C(=O)O)s3)cc2c(=O)[nH]1 | -1% |
| CC1OC1C1CCC2(C)OC2C1 (stereo not given) | 0.303% |
| CCN(C=O)CC | -1.22% [at 78.8 µM] |
